Experimental data from PubChem BioAssay (NCATS).
Results filed as inconclusive are left out. Values without a mark were called inactive. Active and inactive are the calls of the source. The call rests on the fitted dose curve; in most records, active means well fitted cell-killing curve with a large enough effect; inconclusive means small, poorly fitted or top-dose-only effect; inactive means no such curve, though single readings can be large or run the other way.

Assay: qHTS of pediatric cancer cell lines to identify multiple opportunities for drug repurposing: Primary screen for SK-N-SH cells (AID 1347098); further: nearly all actives have a fitted effect of over 65% in size;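 on activity change, negative = cytotoxic: DMSO served as neutral control and bortezomib at 2.3 µM as positive control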
Conditions: SK-N-SH viability, CellTiter-Glo luminescence, 48 h; series mostly up to 57 µM; activity change, negative = cytotoxic: at the top concentration
In short: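 Cells (500-1,000/well) rested 5 h, then received compounds for 48 h; metabolically active cells were measured by CellTiter-Glo luminescence. Final concentrations spanned up to 46 µM (MIPE, 11-point) or 0.59 nM-46 µM (NPC, 8-point) in primary screens, 11-point in follow-ups.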
On the % scale 0 is the no-effect control and ±100 the full control effect; potency means the concentration at half of the fitted maximal effect.

Compound	activity change, negative = cytotoxic	Potency
CNC(=O)CN(CCN(CCN(CC(=O)[O-])CC(=O)NC)CC(=O)[O-])CC(=O)[O-].O.[Gd+3]	4.86%	
OC(CCN1CCCCC1)(c1ccccc1)c1ccccc1	-2.29%	
COc1cc2c(cc1OC)[C@@H]1CC(=O)[C@@H](CC(C)C)CN1CC2	-15.9%	
CC1(C)O[C@@H]2C[C@H]3[C@@H]4CCC5=CC(=O)CC[C@]5(C)[C@@]4(F)[C@@H](O)C[C@]3(C)[C@]2(C(=O)CCl)O1	3.39%	
CCCC(=O)O[C@]1(C(=O)CO)CC[C@H]2[C@@H]3CCC4=CC(=O)CC[C@]4(C)[C@H]3[C@@H](O)C[C@@]21C	7.77%	
C[C@]12CC[C@H]3[C@@H](CCC4=CC(=O)CC[C@@]43C)[C@@H]1CC[C@@H]2C(=O)CO	-15.6%	
C[C@@H]1C[C@H]2[C@@H]3CCC4=CC(=O)C=C[C@]4(C)[C@@]3(F)[C@@H](O)C[C@]2(C)[C@H]1C(=O)CO	-4.3%	
C[C@@H]1C[C@H]2[C@@H]3C[C@H](F)C4=CC(=O)C(Cl)=C[C@]4(C)[C@@]3(F)[C@@H](O)C[C@]2(C)[C@@]1(O)C(=O)CO	11%	
CC(=O)[C@H]1CC[C@H]2[C@@H]3C[C@H](C)C4=CC(=O)CC[C@]4(C)[C@H]3[C@@H](O)C[C@]12C	24.8%	
O=C(OCC(O)CO)c1ccccc1Nc1ccnc2cc(Cl)ccc12 (centres undefined)	-16.5%	
CC(=O)Oc1ccc(C(c2ccc(OC(C)=O)cc2)c2ccccn2)cc1	-1.57%	
O=C(COc1ccc(Cl)cc1)N1CCN(Cc2ccc3c(c2)OCO3)CC1	-17.9%	
CCOC(=O)n1ccn(C)c1=S	-26.2%	
COc1cc(C(=S)N2CCOCC2)cc(OC)c1OC	9.83%	
CCCCC(=O)O[C@]1(C(=O)CO)CC[C@H]2[C@@H]3CCC4=CC(=O)CC[C@]4(C)[C@H]3[C@@H](O)C[C@@]21C	-2.17%	
CCN(CC)CCOC(=O)C(c1ccccc1)C1CCCCC1 (centres undefined)		30.7 µM (active)
O=C(CCCN1CCC(O)(c2ccc(Br)cc2)CC1)c1ccc(F)cc1	-23.7%	
NC(CS)C(=O)O (centres undefined)	0.326%	
Cc1c(F)c(N2CCNC(C)C2)cc2c1c(=O)c(C(=O)O)cn2C1CC1 (centres undefined)	5.88%	
CC(=O)OCC(=O)[C@@]1(O)CC[C@H]2[C@@H]3CCC4=CC(=O)C=C[C@]4(C)[C@H]3[C@@H](O)C[C@@]21C	9.64%	

Compound	activity change, negative = cytotoxic	Potency
COc1cc(/C=C/C(=O)O[C@H]2CC[C@]34C[C@]35CC[C@]3(C)[C@@H]([C@H](C)CCC=C(C)C)CC[C@@]3(C)[C@@H]5CC[C@H]4C2(C)C)ccc1O	-13%	
CCCCCCCCCCCCCCNCCO	-17.2%	
CC1(C)O[C@@H]2C[C@H]3[C@@H]4C[C@H](F)C5=CC(=O)CC[C@]5(C)[C@H]4[C@@H](O)C[C@]3(C)[C@]2(C(=O)CO)O1	13.3%	
CC(C)(CO)[C@@H](O)C(=O)NCCCO	9.53%	
CCN(CC)C(=O)N1CCN(C)CC1	3.68%	
NC(CO)(CO)CO	-18.4%	
NCCCC[C@H](N[C@@H](CCc1ccccc1)C(=O)O)C(=O)N1CCC[C@H]1C(=O)O	0.701%	
O=C(O)CNC(=O)c1ccccc1	7.18%	
Cc1nc2n(c(=O)c1CCN1CCC(c3noc4cc(F)ccc34)CC1)CCC[C@H]2O	-0.191% [at 20 µM]	
O=c1[nH]c(=O)n([C@H]2C[C@H](O)[C@@H](CO)O2)cc1C(F)(F)F	-21.4%	
CC(Cc1ccccc1)(NC(=O)CN)c1ccccc1 (centres undefined)	2.84%	
OCc1ccccc1O	5.58%	
CO/N=C1\CN(c2nc3c(cc2F)c(=O)c(C(=O)O)cn3C2CC2)CC1CN (centres undefined)	7.06%	
C[C@]12CCC(=O)C=C1[C@@H]1C[C@@H]1[C@H]1[C@@H]3[C@@H]4C[C@@H]4[C@@]4(CCC(=O)O4)[C@@]3(C)CC[C@@H]12	-16.4%	
c1ccc(CNCCNCc2ccccc2)cc1	-6.32%	
OC[C@H]1O[C@H](O[C@]2(CCl)O[C@H](CCl)[C@@H](O)[C@@H]2O)[C@H](O)[C@@H](O)[C@H]1Cl	-5.95%	
O=C1OC2(c3ccc(O)cc3Oc3cc(O)ccc32)c2ccccc21	-24.2%	
C[C@]12CC[C@@H]3c4ccc(O)cc4CC[C@H]3[C@@H]1C[C@@H](O)[C@@H]2O	-6.14%	
NCCC(O)(P(=O)(O)O)P(=O)(O)O	-16.6%	
